# Assay results: PubChem BioAssay AID489012 (National Center for Advancing Translational Sciences (NCATS), 2010)
# Records with an inconclusive call do not appear. The source made the active and inactive calls. Calls follow the shape of the dose curve; as a rule, active = well fitted activation curve with a large enough effect; inconclusive = small, poorly fitted or top-dose-only effect; inactive = no such curve, though single readings can be large or run the other way.
# Target: Relaxin receptor 1 (Homo sapiens) (UniProt Q9HBX9)
# Experiment: qHTS Assay for Agonists of the Relaxin Receptor RXFP1: RXFP1 Hit Validation; also: nearly all actives have a fitted effect of over 65% in size;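 as to activation: cAMP rise lowers the TR-FRET signal in lysed cells with PDE4 inhibitor present; 0% = buffer-only basal and 100% = 29 nM porcine relaxin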
# Details: HEK293T-RXFP1 cAMP TR-FRET, 30 min; series mostly up to 115 µM; activation: at the top concentration
# Description: NIH Chemical Genomics Center [NCGC] NIH Molecular Libraries Probe Production Centers Network [MLPCN] MLPCN Grant: R03 MH085705-01A1 Assay Submitter (PI): Alexander Agoulnik NCGC Assay Overview: The relaxin hormone is involved in the variety of biological functions in normal tissues and diseases. The role of relaxin is well-established in female reproduction and parturition, mammary gland and endometrial development, maintenance of myometrial quiescence during pregnancy. Relaxin signaling through its G protein-coupled receptor (GPCR) RXFP1 results in ECM remodeling through regulation of collagen deposition, cell invasiveness, proliferation and overall tissue homeostasis. […] Recombinant human relaxin (rhRlx) is currently being tested in clinical trials as a protective agent in congestive heart failure, in treating severe preeclampsia, and as an anti-fibrotic agent in systemic sclerosis. Upon relaxin binding RXFP1 activation leads to the activation of adenylate cyclase (AC) via Gs. cAMP will activate PKA, which phosphorylates many signaling proteins. Thus, detection of cAMP increase is an easy and reliable indication of relaxin receptor activation. To screen for agonists of the relaxin receptor, a HEK293T cell line stably transfected with RXFP1 was used. RXFP1 activation was assayed by changes in cAMP levels as detected with a time-resolved fluorescence energy transfer (TR-FRET) cAMP detection kit.
# NCGC Assay Protocol Summary: This is a cell-based assay for cAMP second messenger response to screen for agonists of the RXFP1 receptor. The assay was conducted in the presence of a PDE4 inhibitor (Ro 20174). The cells were lysed and the cAMP levels were measured with a TR-FRET cAMP kit. Presence of cAMP in the cell lysate disrupts binding between the cryptate-labeled anti-cAMP and d2-labeled cAMP pair, leading to a decrease in the TR-FRET signal. Data were normalized to the controls for basal activity (buffer only) and 100% activity (29 nM porcine relaxin). The EC50 values were determined from concentration-response data modeled with the standard Hill equation 1536-well assay protocol for the HEK293 RXFP1 cAMP assay: (1) Add 3 ul HEK293 RXFP1 cell culture. 2000 cells/well in DMEM/F12, 10% FBS, 1x Pen/Strep (dispensed offline with MultiDrop Combi). (2) Incubate 16-24 hr at 37C, 5% CO2. (3) Add 1 ul 400uM Ro20174 in DPBS, 0.05% BSA, 0.005% Tween 20. (3) Add 23 nl compounds in DMSO solution. Final concentration was 0.5 - 58 uM. (4) Incubate 30 min at 37C, 5% CO2. (5) Add 1 ul cAMP-d2 in lysis buffer (HTRF cAMP HiRange kit, CisBio). (6) Add 1 ul anti-cAMP antibody-cryptate in lysis buffer (HTRF cAMP HiRange kit, CisBio). (7) Incubate 30 min at room temperature. […] Keywords: relaxin, RXFP1, RXFP2, G-protein coupled receptor, cAMP, agonist, high throughput screening, MLSMR, MLSCN, NIH Roadmap, qHTS and NCGC
# Potency is read from the fitted curve at half-maximal effect.
# Sequence of Relaxin receptor 1 (Homo sapiens) (Q9HBX9 whole entry, looked up): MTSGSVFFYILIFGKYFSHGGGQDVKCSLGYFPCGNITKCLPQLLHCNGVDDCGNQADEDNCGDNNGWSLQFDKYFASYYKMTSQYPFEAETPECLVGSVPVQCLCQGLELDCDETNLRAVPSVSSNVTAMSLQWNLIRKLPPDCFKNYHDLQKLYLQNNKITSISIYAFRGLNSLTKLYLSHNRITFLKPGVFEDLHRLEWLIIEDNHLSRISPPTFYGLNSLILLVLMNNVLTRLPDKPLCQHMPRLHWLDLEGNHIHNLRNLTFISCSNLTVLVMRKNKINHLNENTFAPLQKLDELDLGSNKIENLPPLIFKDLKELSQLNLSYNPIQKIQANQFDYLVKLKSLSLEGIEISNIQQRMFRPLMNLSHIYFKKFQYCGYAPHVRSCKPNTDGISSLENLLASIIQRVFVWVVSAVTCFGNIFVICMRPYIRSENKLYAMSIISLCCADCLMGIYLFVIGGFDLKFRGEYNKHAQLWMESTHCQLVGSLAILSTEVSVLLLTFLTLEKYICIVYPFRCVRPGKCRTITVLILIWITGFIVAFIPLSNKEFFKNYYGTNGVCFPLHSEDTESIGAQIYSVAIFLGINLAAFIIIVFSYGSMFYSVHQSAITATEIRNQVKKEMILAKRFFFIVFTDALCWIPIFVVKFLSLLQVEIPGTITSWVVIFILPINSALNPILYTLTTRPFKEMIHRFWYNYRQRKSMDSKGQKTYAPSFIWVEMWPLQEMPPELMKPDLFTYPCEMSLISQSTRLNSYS
SMILES,activation,Potency
O=C(O)c1ccc(N=C2NC(=O)C(CO)(CO)S2)cc1,4.45% [at 45 µM] (inactive),–
C=C(C)C(=O)Nc1cccc(C2=NOC3(C2)C[C@@H](C(N)=O)N(C(=O)c2ccc(Cl)cc2)C3)c1 (stereo not given in full),4.05% (inactive),–
Cc1cccn2c(=O)c3cc(C(=O)NC4CCCC4)c(=N)n(CCCN4CCOCC4)c3nc12,22.6% (inactive),–
COc1ccc(CN2C(=O)c3cccnc3C2=O)cc1S(=O)(=O)NC1CCCCC1,–,38.9 µM (active)
CCc1cc2cc3c(cc2nc1SCC(=O)Nc1nccs1)OCO3,–,17.3 µM (active)
COc1ccc(C(=O)Nc2ccc(S(=O)(=O)Nc3onc(C)c3C)cc2)c(OC)c1,–,5.95 µM (active)
CC(=O)c1sc(NC(=O)C(C)C)nc1C,–,15.4 µM (active)
CC1CCN(S(=O)(=O)c2ccc3nc(N4CCN(c5ccccc5)CC4)ccc3c2)CC1,–,12.3 µM (active)
COC(=O)c1nc2ccc(N3CCOCC3)cc2c(C)c1C(=O)OC,–,34.6 µM (active)
Cc1cc2nc3ccc(=[N+](C)C)cc-3sc2cc1N,-10.4% (inactive),–
C=C[C@@]1(C)CC(=O)[C@]2(O)[C@@]3(C)[C@@H](O)CCC(C)(C)[C@@H]3[C@H](O)[C@H](OC(C)=O)[C@@]2(C)O1,–,0.0388 µM (active)
COCCNC(=O)C(OC(=O)c1nsc(Cl)c1Cl)C(C)C (stereo not given),24.3% (inactive),–
COc1ccc(NC(=O)CSc2nc(-c3ccc(C)cc3)cc(C(F)(F)F)c2C#N)cc1,26.7% [at 45 µM] (inactive),–
COc1ccc(OC)c(CNC(=O)C2CCN(C(=O)N(C)C)CC2)c1,-4.27% (inactive),–
O=C(NCCOC(=O)c1ccc([N+](=O)[O-])cc1)c1cccnc1,26.3% (inactive),–
COc1ccc(Nc2ncc(C#N)c(N)n2)c(OC)c1,-3.23% (inactive),–
O=C(O)c1cc(-c2ccco2)nc2ccc(Br)cc12,–,19.4 µM (active)
Cc1cccn2c(=O)c(/C=C3\SC(=S)NC3=O)c(NCCCN3CCOCC3)nc12,–,7.74 µM (active)
Cc1cccc(N2C(=O)C(O)=C(C(=O)c3cccs3)C2c2ccc(C(C)C)cc2)n1 (stereo not given),22% (inactive),–
COc1ccc(S(=O)(=O)Nc2ccccn2)c(C)c1C,1.99% [at 45 µM] (inactive),–

SMILES,activation,Potency
COC(=O)CCNC(=O)Cn1cnc2sc3c(c2c1=O)CCCC3,24.4% (inactive),–
O=C(Nc1ccc(Cl)cc1)Nc1ccccc1Sc1ncc([N+](=O)[O-])s1,7.1% (inactive),–
CCN(CC)C(=O)c1cc(Cl)ccc1NC(=O)c1ccco1,-1.6% [at 125 µM] (inactive),–
CCOC(=O)CSc1nc(=O)n2cc(C)ccc2n1,20.1% (inactive),–
CCOP1(=O)OCC2OC(n3cnc4c(N)ncnc43)C(O)C2O1 (stereo not given),–,6.91 µM (active)
Nc1c(S(=O)(=O)O)cc(NC(=O)c2ccccc2)c2c1C(=O)c1ccccc1C2=O,10.9% [at 45 µM] (inactive),–
O=C(Nc1ccccc1C(=O)NCCc1ccccc1)c1ccco1,-11.1% [at 125 µM] (inactive),–
Cc1c(CCOC(=O)c2cc([N+](=O)[O-])ccc2Cl)sc[n+]1CCCCS(=O)(=O)[O-],7.88% (inactive),–
C=CCNc1ncnc2c1ncn2C1OC(CO)C(O)C1O (stereo not given),-29.1% (inactive),–
CCN(CC)S(=O)(=O)c1ccc(C)c(NC(=O)Cn2cnc3cc([N+](=O)[O-])ccc3c2=O)c1,–,38.9 µM (active)
Brc1ccc2ncnc(NCc3cccnc3)c2c1,–,38.9 µM (active)
Cc1cccc(-c2nnc(SCC(=O)NC3CC3)n2C)c1,-32% (inactive),–
NCCNC(=O)Cc1ccc(NC(=O)Cc2ccc(Nc3ncnc4c3ncn4[C@@H]3O[C@H](CO)[C@@H](O)[C@H]3O)cc2)cc1,–,1.23 µM (active)
CCNc1nc(NCC)nc(N(C)/N=C/c2ccco2)n1,7.3% (inactive),–
O=C(CCc1nnc2ccc(NCCCN3CCCC3=O)nn12)NCc1ccccc1Cl,2.42% (inactive),–
COc1ccc(CC(=O)N/N=C/c2cccnc2)cc1OC,-6.39% (inactive),–
CC(C)(C)C(=O)Nc1ccccc1C(=O)NCc1ccco1,7.47% [at 125 µM] (inactive),–
Cc1ccccc1NC(=O)CNc1ccccc1C(=O)NCc1ccco1,5.5% [at 125 µM] (inactive),–
CC1C/C(=N\NC(N)=S)c2cc(Cl)ccc2S1 (stereo not given),5.78% (inactive),–
Cc1ccc(CN(C)C(=O)c2ccccc2NC(=O)c2ccccc2)o1,-3.25% [at 125 µM] (inactive),–
